Experimental findings from the OligoGym collection are described below.
Note: reference of the scale not given here.

One test deals with TUBAL3. Kind of test: pooled miR-30 sensor sort-seq; sequence = guide strand. The settings on record: shRNA.
In turn, TAACTTGACATTCATTTGCACC returned a sensor-assay potency score (higher = more potent) of -1.19.
In the case of TTAAGAGAGACGTAAACCCTGA, the sensor-assay potency score (higher = more potent) was -0.309.
TTGTCCACCATGAAGGTACAGT showed a sensor-assay potency score (higher = more potent) of -0.604.
Sequence TTCATTGTTGGTACTGACCCAC yielded a sensor-assay potency score (higher = more potent) of 0.0791.
Same read-out and setting: for TGCATTTTCCAGCTGATCCTGT the value was -0.383; for TTTGTCAGCAGAGACGATGGGG, 0.442; for ATTGTTGGCAGCATCCTCCTTT, 0.0651.
Turning to TTCTCTGAGGTACCAGTGCAGA, the sensor-assay potency score (higher = more potent) was -1.43.
Take TAGACCGAGAACTCCAGCTTAG: the sensor-assay potency score (higher = more potent) is -0.779.

The next test has as its target TUBB2B. The test is described as above. The settings on record: shRNA.
In the case of ATGCTCATCACTGATGACCTCC, the sensor-assay potency score (higher = more potent) was -0.227.
Regarding TTCATTGTAGTAAACATTGATT, the sensor-assay potency score (higher = more potent) is -0.873.
TTCCACCAGCTGGTGGACCGAG: the sensor-assay potency score (higher = more potent) is -1.21.
In turn, AACACGAAATTGTCTGGTCTGA registered a sensor-assay potency score (higher = more potent) of -0.953.
AACATTGATTCTCTCCAGCTGC came in with a sensor-assay potency score (higher = more potent) of -0.381.
As for TAAACATTGATTCTCTCCAGCT, the sensor-assay potency score (higher = more potent) was -0.472.
TAACCGAATCCATCGTGCCTGG came in with a sensor-assay potency score (higher = more potent) of -0.853.
GTAAACATTGATTCTCTCCAGC came in with a sensor-assay potency score (higher = more potent) of -1.79.
Turning to TCCATGGTAACTGCCAGTGGGG, the sensor-assay potency score (higher = more potent) is -1.71.
Turning to ATGCAGTAGGTTTCATCTGTGT, the sensor-assay potency score (higher = more potent) is -0.689.
TCGTTGTCAATGCAGTAGGTTT came in with a sensor-assay potency score (higher = more potent) of -1.57.
For TAGTAAACATTGATTCTCTCCA, the sensor-assay potency score (higher = more potent) stood at 0.0212.

A further test addresses TUBGCP5. Described as above. The settings on record: shRNA.
TACAACTCTATACAGTATCTAC registered a sensor-assay potency score (higher = more potent) of -0.752.
On the same count and under the same terms, for TTGATCTTGTTCTTCTAACGGT the value was 0.145; for TTTTTCTGCAGTACTAACCAGT, -0.246; for TATTGTAGTATCATTATTGATG, -0.448.
As to TAGATAGACGTGAACTATCTTC, the sensor-assay potency score (higher = more potent) is -0.283.
In turn, TAAACTATGAGGAAACTGGGAG displayed a sensor-assay potency score (higher = more potent) of 0.101.
Turning to TAACGGTGTCCTGTCTACCTGA, the sensor-assay potency score (higher = more potent) was -0.629.
In the case of TTTGTGGCTGTTGACATCCAAG, the sensor-assay potency score (higher = more potent) was -1.62.
On the same count and under the same terms, for TGGATCATGAACATCATCCAGT the value was -0.749; for TTCTGTTTTGATCTTGTTCTTC, 0.0443; for TTAATCTCTTCCAACTAGCAGC, -0.324.
ATCTCTTCCAACTAGCAGCTTT showed a sensor-assay potency score (higher = more potent) of -0.582.

A further test concerns the target TULP4. The description is as above. The settings on record: shRNA.
Sequence TTGTAGAACTTGACCATGGCAC came in with a sensor-assay potency score (higher = more potent) of 0.0563.
The sequence TAAATTAATATAGTCCATGGAA showed a sensor-assay potency score (higher = more potent) of -0.711.
The sequence TTTCTGACTCTTCACTTTCTTC gave a sensor-assay potency score (higher = more potent) of -1.27.
Same read-out and setting: for TTAAAGTCACTCAAAGTCCTAG the value was 0.213; for TTCAAGCACACATCCACTGGGG, 0.492.
The same measure, in the same setting: for AACATTGTAGAACTTGACCATG the value was -1.37.
For the sequence TTTTATAGATTACTGCACCGAG, the sensor-assay potency score (higher = more potent) came to 0.0761.
